Test results reported in PubChem BioAssay AID1159580 (chemical genetic matrix, 2015).
Among all 5,500 compounds or so, about 2,000 (36%) were called active. Inconclusive results (about 18%) are left out. No stated cut-off is given here; in the data, active means normalized growth mostly below about 0.91 (no sharp cut-off); inconclusive means no clear call, values can overlap the other calls; inactive means mostly above about 0.92. This is one part of the list.

Test: chemical genetic growth profiling, strain panel (AID 1159580);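 further: tested at 20 µM; growth read once vehicle control cultures reached saturation at 30 °C; 1 = growth at the plate median or of vehicle wells; lower values mean less growth of the strain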
Conditions: growth OD

Measured: normalized growth

CC(=O)O[C@H]1C[C@@H](OC(C)=O)C(C)(C)C2CC(=O)[C@]3(C)C(CC[C@@]4(C)[C@H](C(=O)O)OC(=O)C5OC543)[C@]21C (stereo partly specified)
inactive: S. cerevisiae deletion strains, locus YJR066W, strain TOR1, active compounds read low 0.96 | S. cerevisiae deletion strains, locus YKL009W, strain mrt4, active compounds read low 0.996 | S. cerevisiae deletion strains, locus YKL068W, active compounds read low 0.988 | S. cerevisiae deletion strains, locus YKL085W, strain MDH1 (second series), active compounds read low 1 | S. cerevisiae deletion strains, locus YKL085W, strain MDH1, active compounds read low 1 | S. cerevisiae deletion strains, locus YKL160W, strain elf1, active compounds read low 0.99 | S. cerevisiae deletion strains, locus YKL190W, strain CNB1, active compounds read low 0.987 | S. cerevisiae deletion strains, locus YKR001C, strain vps1, active compounds read low 1.01 | S. cerevisiae deletion strains, locus YKR026C, strain gcn3, active compounds read low 1 | S. cerevisiae deletion strains, locus YKR091W, strain srl3, active compounds read low 0.978 | S. cerevisiae deletion strains, locus YLL001W, strain dnm1, active compounds read low 1 | S. cerevisiae deletion strains, locus YLL026W, active compounds read low 0.981 | S. cerevisiae deletion strains, locus YLL041C, strain sdh2, active compounds read low 0.989 | S. cerevisiae deletion strains, locus YLR027C, strain aat2, active compounds read low 1 | S. cerevisiae deletion strains, locus YLR039C, strain RIC1, active compounds read low 1.06 | S. cerevisiae deletion strains, locus YLR058C, strain SHM2, active compounds read low 0.985 | S. cerevisiae deletion strains, locus YLR102C, strain apc9, active compounds read low 1 | S. cerevisiae deletion strains, locus YLR113W, strain HOG1, active compounds read low 0.968 | S. cerevisiae deletion strains, locus YLR221C, strain rsa3, active compounds read low 1.01 | S. cerevisiae deletion strains, locus YLR258W, strain gsy2, active compounds read low 0.995 | S. cerevisiae deletion strains, locus YLR262C, strain YPT6 (second series), active compounds read low 0.978 | S. cerevisiae deletion strains, locus YLR262C, strain YPT6, active compounds read low 1.05 | S. cerevisiae deletion strains, locus YLR268W, strain sec22, active compounds read low 0.954 | S. cerevisiae deletion strains, locus YLR320W, strain mms22, active compounds read low 1.02 | S. cerevisiae deletion strains, locus YLR342W, strain FKS1 (second series), active compounds read low 0.972 | S. cerevisiae deletion strains, locus YLR342W, strain FKS1, active compounds read low 1.01 | S. cerevisiae deletion strains, locus YLR357W, strain rsc2, active compounds read low 1 | S. cerevisiae deletion strains, locus YLR370C, strain arc18, active compounds read low 0.981 | S. cerevisiae deletion strains, locus YLR371W, strain rom2, active compounds read low 0.985 | S. cerevisiae deletion strains, locus YLR384C, strain iki3, active compounds read low 0.998 | S. cerevisiae deletion strains, locus YLR418C, strain cdc73, active compounds read low 1.07 | S. cerevisiae deletion strains, locus YML016C, strain PPZ1, active compounds read low 0.976 | S. cerevisiae deletion strains, locus YML032C, strain rad52, active compounds read low 0.981 | S. cerevisiae deletion strains, locus YML120C, strain ndi1, active compounds read low 0.993 | S. cerevisiae deletion strains, locus YML124C, strain tub3, active compounds read low 0.989 | S. cerevisiae deletion strains, locus YMR058W, strain fet3, active compounds read low 0.982 | S. cerevisiae deletion strains, locus YMR078C, strain ctf18, active compounds read low 0.975 | S. cerevisiae deletion strains, locus YMR125W, strain sto1, active compounds read low 0.98 | S. cerevisiae deletion strains, locus YMR129W, active compounds read low 0.976 | S. cerevisiae deletion strains, locus YMR205C, strain PFK2, active compounds read low 1.01 | S. cerevisiae deletion strains, locus YMR223W, strain ubp8, active compounds read low 0.993 | S. cerevisiae deletion strains, locus YMR231W, strain pep5, active compounds read low 0.991 | S. cerevisiae deletion strains, locus YMR307W, strain GAS1, active compounds read low 0.984 | S. cerevisiae deletion strains, locus YNL067W, strain RPL9B, active compounds read low 1.04 | S. cerevisiae deletion strains, locus YNL071W, strain lat1, active compounds read low 1.01 | S. cerevisiae deletion strains, locus YNL128W, strain TEP1, active compounds read low 0.951 | S. cerevisiae deletion strains, locus YNL153C, strain GIM3, active compounds read low 1.02 | S. cerevisiae deletion strains, locus YNL183C, strain NPR1, active compounds read low 0.972 | S. cerevisiae deletion strains, locus YNL209W, strain ssb2, active compounds read low 0.982 | S. cerevisiae deletion strains, locus YNL233W, strain BNI4, active compounds read low 1.03 | S. cerevisiae deletion strains, locus YNL248C, strain rpa49, active compounds read low 0.964 | S. cerevisiae deletion strains, locus YNL250W, strain rad50, active compounds read low 0.993 | S. cerevisiae deletion strains, locus YNL271C, strain bni1, active compounds read low 0.996 | S. cerevisiae deletion strains, locus YNL298W, strain CLA4, active compounds read low 0.99 | S. cerevisiae deletion strains, locus YNL307C, strain MCK1, active compounds read low 0.999 | S. cerevisiae deletion strains, locus YNL322C, strain KRE1 (second series), active compounds read low 1.01 | S. cerevisiae deletion strains, locus YNR049C, strain mso1, active compounds read low 0.972 | S. cerevisiae deletion strains, locus YNR052C, strain pop2, active compounds read low 1.03 | S. cerevisiae deletion strains, locus YOL012C, strain htz1 0.975 | S. cerevisiae deletion strains, locus YOL147C, strain pex11, active compounds read low 0.992 | S. cerevisiae deletion strains, locus YOR001W, strain rrp6, active compounds read low 1.01 | S. cerevisiae deletion strains, locus YOR061W, strain CKA2, active compounds read low 0.964 | S. cerevisiae deletion strains, locus YOR069W, strain VPS5, active compounds read low 0.99 | S. cerevisiae deletion strains, locus YOR070C, strain gyp1, active compounds read low 1 | S. cerevisiae deletion strains, locus YOR080W, strain dia2, active compounds read low 0.983 | S. cerevisiae deletion strains, locus YOR083W, strain WHI5, active compounds read low 1.01 | S. cerevisiae deletion strains, locus YOR106W, strain vam3, active compounds read low 0.982 | S. cerevisiae deletion strains, locus YOR136W, strain idh2, active compounds read low 0.985 | S. cerevisiae deletion strains, locus YOR144C, strain elg1, active compounds read low 0.994 | S. cerevisiae deletion strains, locus YOR184W, strain ser1, active compounds read low 0.968 | S. cerevisiae deletion strains, locus YOR231W, strain MKK1, active compounds read low 1.02 | S. cerevisiae deletion strains, locus YOR265W, strain rbl2, active compounds read low 1 | S. cerevisiae deletion strains, locus YOR270C, strain vph1, active compounds read low 1.02 | S. cerevisiae deletion strains, locus YOR290C, strain snf2, active compounds read low 0.969 | S. cerevisiae deletion strains, locus YOR316C, strain cot1, active compounds read low 0.986 | S. cerevisiae deletion strains, locus YPL051W, strain arl3, active compounds read low 0.99 | S. cerevisiae deletion strains, locus YPL078C, strain atp4, active compounds read low 0.985 | S. cerevisiae deletion strains, locus YPL106C, strain sse1, active compounds read low 1 | S. cerevisiae deletion strains, locus YPL240C, strain hsp82, active compounds read low 0.993 | S. cerevisiae deletion strains, locus YPL256C, strain CLN2, active compounds read low 1.01 | S. cerevisiae deletion strains, locus YPR119W, strain clb2, active compounds read low 0.994 | S. cerevisiae deletion strains, locus YPR141C, strain kar3, active compounds read low 0.986 | S. cerevisiae deletion strains, locus YPR163C, strain tif3, active compounds read low 0.998 | S. cerevisiae deletion strains, locus YPR167C, strain met16, active compounds read low 0.988 | S. cerevisiae deletion strains, strain wtn01, active compounds read low 0.983 | S. cerevisiae strains, strain wild type, active compounds read low 0.974
